# Only some compounds are listed: those with a hit (about 11% of all), similar ones and a draw of the others.
# USP28 block: inhibitors of human USP28 deubiquitinase. purified USP28, Ub-rhodamine cleavage fluorescence, 30 min. inhibition, % at 25 µM. 3% of 47,000 active. AID 1645857
# USP17 inh: human USP17-like deubiquitinase inhibition | inhibition, % at 50 µM | A8MUK1 | purified USP17, Ub-rhodamine cleavage fluorescence, 3 h | AID 1645855 | 6.5% of 47,000 active
# Target sequence (A8MUK1 whole entry, looked up): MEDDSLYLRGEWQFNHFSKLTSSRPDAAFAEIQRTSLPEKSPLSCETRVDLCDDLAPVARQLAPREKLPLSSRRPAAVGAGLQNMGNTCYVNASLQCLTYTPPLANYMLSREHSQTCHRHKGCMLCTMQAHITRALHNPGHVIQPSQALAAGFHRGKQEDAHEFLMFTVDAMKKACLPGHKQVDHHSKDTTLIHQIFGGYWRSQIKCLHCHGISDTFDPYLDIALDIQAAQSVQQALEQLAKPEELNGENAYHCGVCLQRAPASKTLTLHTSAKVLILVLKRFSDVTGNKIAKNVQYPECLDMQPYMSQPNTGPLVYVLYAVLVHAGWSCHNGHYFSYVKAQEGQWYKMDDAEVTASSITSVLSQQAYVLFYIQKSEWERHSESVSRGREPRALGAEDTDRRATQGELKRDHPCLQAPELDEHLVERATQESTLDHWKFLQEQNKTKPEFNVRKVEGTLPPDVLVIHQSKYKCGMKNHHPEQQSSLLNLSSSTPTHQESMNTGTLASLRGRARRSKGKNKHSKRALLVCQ
# USP30 block: human USP30 deubiquitinase inhibition. purified USP30, Ub-rhodamine cleavage fluorescence. Q70CQ3. inhibition, % at 25 µM. AID 1645860. 5.3% of 47,000 active
# Numbers without * were called inactive; i = inactive; . = no result shown. No stated cut-off is given here; in the data, active means inhibition above about 30%; inactive means the rest.
SMILES,USP28 block,USP17 inh,USP30 block
COc1ccc(-c2nc(-c3nnn(-c4ccc(C)cc4)c3C)no2)cc1OC,14.7,17.0,21.7
CCC(=O)N1CCCc2ccc(NC(=O)c3cccc(OC)c3)cc21,37.3*,-6.0,-6.1
COc1cccc(CNCC(O)(c2ccccc2)c2ccc(Cl)cc2)c1 (centres undefined),14.6,7.6,24.0
O=C(c1cn(-c2cccc(F)c2)nn1)N1CCN(c2ccccc2)CC1,-15.9,-9.8,-139.6
Cc1ccc(N(CC(=O)NC2CCCCC2)C(=O)CCC(=O)Nc2ccccn2)c(C)c1,-3.8,-9.6,-0.8
Cc1ccc(NC(=O)CSc2nnc(-c3ccncc3)o2)cc1F,-5.2,45.7*,6.5
CCc1ccc(NS(=O)(=O)c2c[nH]c3ccc([N+](=O)[O-])cc23)cc1,24.7,60.2*,65.8*
COc1ccc(NC(=O)[C@@H]2CCCN2C(=O)[C@@H]2Cc3ccccc3CN2)cc1,0.6,6.4,17.5
O=C(NCc1ccc2c(c1)OCO2)c1ccsc1,-4.9,-8.6,-1.8
Oc1ccc(Br)cc1CNc1ccc(F)cc1,60.1*,52.9*,19.4
O=C(NCc1ccccc1)c1ccc2nn(CC(=O)N3CCc4ccccc4C3)c(=O)n2c1,-9.4,-6.8,-13.4
O=C(NCc1noc(-c2ccccc2)n1)c1ccc(-c2noc(C3CC3)n2)cc1,27.7,32.4*,13.1
NS(=O)(=O)c1ccc(CCNC(=O)c2ccc(S(=O)(=O)Nc3ccccc3F)cc2)cc1,0.9,-1.2,0.0
O=C1c2ccccc2S(=O)(=O)N1Cc1ccc2nsnc2c1,35.3*,4.4,22.8
Cc1cccc(NC(=O)CSc2nnc(-c3n[nH]c4c3CCC4)n2N)c1C,8.7,66.6*,37.9*
O=C1c2ncccc2N(S(=O)(=O)c2cccc(F)c2)C[C@@H]2C[C@]12c1ccccc1,3.5,-0.1,1.8
O=C(NCc1cccnc1)c1cnn2c(C(F)(F)F)cc(-c3ccccc3)nc12,1.5,13.6,64.3*
Cc1ccc(C(=O)N2Cc3cnn(C)c3C(COCC3CC3)C2)o1 (centres undefined),-63.7,-95.0,-248.3
Cc1cn2c3c(=O)n(C)c(=O)n(C)c3nc2n1Cc1cccc2ccccc12,10.0,7.4,48.5*
COc1ccc(C(=O)NCc2noc(C3CCCC3)n2)cc1OC,.,-3.9,.
CCCCCCNc1ncnc2c1sc1nc(-c3ccccc3)c3c(c12)CC(C)(C)OC3,26.5,16.4,30.8*
CC(=O)N1Cc2cc(C)ccc2OC2(CCN(CC(=O)N3CCCCC3C)CC2)C1 (centres undefined),4.6,13.8,2.4
O=C(Cn1c(=O)n(CCCC(=O)NC2CCN(Cc3ccccc3)CC2)c(=O)c2ccccc21)Nc1cccc(Cl)c1,-11.3,26.9,-36.0
CN(Cc1ccccc1)C(=O)CN1CCc2cc(S(N)(=O)=O)ccc21,-15.8,-6.9,-3.5
CCc1nc(SCc2nc(N)nc(Nc3ccccc3)n2)n[nH]1,8.4,16.7,13.7
SMILES,USP28 block,USP17 inh,USP30 block
Cc1ccc(-c2ncc(NC(=O)COc3ccc(F)cc3)cn2)cc1,10.6,4.4,12.1
CCc1nc(SCC(=O)NC(c2ccccc2)c2ccccc2)c2c3c(sc2n1)COC(C)(C)C3,-5.8,-4.4,-2.2
CCOc1ccc(-c2cn3c4c(=O)n(C)c(=O)n(C)c4nc3n2-c2ccccc2F)cc1Cl,-1.3,-0.2,-127.4
CNc1cc(CC2CCN(C(=O)c3cccnc3)CC2)nc(C)n1,4.0,9.3,18.5
COc1ccc(S(=O)(=O)N2CCN3C(=O)N(Cc4ccccn4)C(=O)C3(C)CC2)cc1 (centres undefined),0.0,1.8,11.2
CCc1cccc(NC(=O)Cn2c(-c3cnccn3)nc(C)c(C)c2=O)c1,-11.9,-11.2,5.8
COCCN1C(=O)CO[C@H]2CN(S(=O)(=O)C3CCCCC3)C[C@@H]21,-2.9,-1.6,-7.9
CC(C)NC(=O)N1CCC2(COCc3cnc(NCc4ccco4)nc32)C1 (centres undefined),7.7,2.1,1.6
O=C1CN(Cc2ccccc2)S(=O)(=O)c2ccccc2N1Cc1ccccc1F,-1.6,-6.3,17.4
CCc1nn2c(S(=O)(=O)N3CCCCCC3)c(C)nc2s1,-11.1,1.9,6.4
Cc1cccc(C(=O)NCC(=O)N2CCN(c3ccc(Cl)cc3)CC2)c1,3.6,33.0*,40.9*
COc1ccc(S(=O)(=O)N2CCOCC2)cc1NC(=O)COc1ccc([N+](=O)[O-])cc1,7.9,17.7,7.9
COc1cnc(CSc2ccccc2)cc1OCC(=O)Nc1ccccc1,-4.2,-1.3,-6.7
CCc1nnc(Nc2cc(C3CCCN3C3CCOCC3)nc(C)n2)s1 (centres undefined),-23.9,-24.8,-49.8
O=C1c2ccccc2-c2nnc(-c3ccncc3)cc21,13.2,47.1*,33.8*
Cc1cc(Nc2ccc(Cl)cc2)n2nc(-c3cccnc3)nc2n1,4.0,12.0,13.1
CC(=O)Nc1ccc(S(=O)(=O)Nc2cc(-c3ccccc3)nn2C)cc1,-3.6,1.3,1.1
Cc1nnc(-c2cccn2CC(=O)Nc2ccc(Cl)cc2)o1,6.8,18.9,18.6
O=C(Nc1cccc(C(F)(F)F)c1)c1nn(C2CCS(=O)(=O)C2)c2c1CCCC2 (centres undefined),1.4,10.2,30.8*
CCn1c(=O)c2ccccc2n(Cc2nc(-c3ccc(OC)cc3)no2)c1=O,1.7,35.5*,21.5
O=S(=O)(c1ccc(F)cc1)N1CCC(c2nc3ccccc3s2)CC1,0.4,-5.3,6.6
Cc1cccc(C2=NC3(CCN(CC(=O)NCc4ccc(Cl)cc4)CC3)NC2=O)c1,7.2,-28.5,1.5
O=c1c2ccsc2nc2n1CCN(Cc1cccc(F)c1F)CC2,6.0,4.2,2.1
COc1cc(Cl)c(C)cc1NC(=O)Cn1c(=O)n(CC(=O)NCc2ccco2)c(=O)c2ccccc21,38.5*,49.8*,28.3
Cc1ccc(C2=Nc3ncnn3C2=NCc2ccccc2)cc1,7.4,5.7,2.3
SMILES,USP28 block,USP17 inh,USP30 block
Cc1cccc(C)c1NC(=O)CCN1CCCC1,.,3.1,.
CCCCCCCCCCCCCCCCCC(=O)N[C@@H]1C[C@@H](O)[C@@H](O)NC(=O)[C@@H]2[C@@H](O)[C@@H](C)CN2C(=O)[C@H]([C@@H](C)O)NC(=O)[C@H]([C@H](O)[C@@H](O)c2ccc(O)cc2)NC(=O)[C@@H]2C[C@@H](O)CN2C(=O)[C@H]([C@@H](C)O)NC1=O,38.3*,20.1,49.4*
O=S(=O)(Nc1nc2ccc(S(=O)(=O)N3CCCC3)cc2s1)c1ccc(F)cc1,-6.8,9.4,-48.0
O=C(CSc1nncc2ccccc12)Nc1ccc2c(c1)OCO2,10.0,-9.2,57.5*
O=C(Nc1nc2c(s1)COCC2)c1cc(-c2ccco2)[nH]n1,64.0*,72.9*,-21.7
COc1cccc(CNC(=O)CN2C(=O)[C@@H]3CCCN3c3ncccc32)c1,-0.3,11.3,-14.3
CCn1c(=O)n(CC(=O)NC2CCCCC2)c(=O)c2cnc(-c3ccccc3)nc21,-5.3,-7.2,-17.9
Cc1cc(=O)n2[nH]c(CN(C(=O)c3ccco3)c3ccccc3)nc2n1,15.9,14.5,1.3
Cc1nc2ccccc2nc1SCC(=O)Nc1ccc2c(c1)OCO2,5.9,46.8*,65.6*
O=C(NCC1CC1)c1cc2c(nc1NCC1CC1)CCNCC2,-25.5,-28.3,-2.3
CC(=O)Nc1c2sscc-2[nH]c1=O,3.8,-19.6,70.5*
O=C(CCCCCN1C(=O)[C@@H]2Cc3ccccc3CN2C1=O)Nc1ccc2c(c1)OCO2,20.5,0.0,4.1
